Screening results (PubChem BioAssay)
Shown are actives, neighbours in structure and some others; about 2.6% of the full set was active somewhere.
Cruzain inh Det = blocks cruzain activity in presence of Triton detergent. Potency, µM, without a hit: max response, negative = inhibition, actives largely listed as inhibitors. AID 1478. purified cruzain, Z-FR-AMC fluorescence, 0.01% Triton. P25779. 200,000 tested, 0.43% active;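 note: plate controls were neutral wells for no effect and buffer without enzyme for full effect; nearly all actives have a fitted effect of over 40% in size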
Target sequence (P25779 123-467 limits assumed): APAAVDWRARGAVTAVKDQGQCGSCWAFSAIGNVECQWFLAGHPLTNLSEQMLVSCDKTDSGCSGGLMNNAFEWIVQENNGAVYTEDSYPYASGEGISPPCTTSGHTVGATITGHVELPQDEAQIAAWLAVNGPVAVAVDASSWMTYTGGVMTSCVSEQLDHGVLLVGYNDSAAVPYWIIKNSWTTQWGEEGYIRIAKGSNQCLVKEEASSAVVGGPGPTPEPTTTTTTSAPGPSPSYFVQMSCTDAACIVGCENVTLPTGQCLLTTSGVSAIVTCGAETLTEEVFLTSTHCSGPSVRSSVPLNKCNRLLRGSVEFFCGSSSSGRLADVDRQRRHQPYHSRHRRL
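Steps: dispense cruzain (1.5 nM final) in acetate buffer pH 5.5 with DTT and 0.01% Triton X-100; pin-transfer compounds; incubate 15 min RT; add Z-FR-AMC (2 uM final); read fluorescence every 30 s, using the 60 s intensity change.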
Cruzain inh noDet = cruzain (T. cruzi) inhibition without detergent; P25779; 200,000 tested, 2.3% active; Potency, µM, for the others: max response, negative = inhibition, usual class: inhibitors; purified cruzain, Z-FR-AMC fluorescence, no detergent; AID 1476;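 note: plate controls were enzyme without inhibitor for no effect and buffer without enzyme for full effect; nearly all actives have a fitted effect of over 40% in size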
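Detergent-free condition (0.00005% Triton X-100) in acetate buffer pH 5.5 with DTT. 1.5 nM enzyme and compound were pre-mixed 15 min, then 2 uM Z-FR-AMC substrate added; reaction progress from fluorescence change between first and third reads (60 s).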
Active calls of the source: *; ? = inconclusive; ! = not confirmed by another sample. Calls come from the whole dose curve; as a rule, active = well fitted curve in the direction sought with a large enough effect; inconclusive = small, poorly fitted or top-dose-only effect, or another doubt; inactive = no such curve, though single readings can be large; an effect the other way counts as inactive or inconclusive. Potency is the fitted concentration of half-maximal effect.

SMILES	Cruzain inh Det	Cruzain inh noDet
COc1ccc(S(=O)(=O)c2c(SC)nn(CC(=O)Nc3cccc(C)c3C)c2N)cc1	-2.7%	-7.5%
COc1cc2c(cc1NC(=O)CN1CCN(S(=O)(=O)c3ccc(C)cc3)CC1)oc1ccccc12	0.3%	7.94µM*
Cc1ccsc1/C=C1/SC(N2CCOCC2)=NC1=O	-6.4%	-0.5%
CCOc1ccccc1C(=O)N(Cc1cc(OC)c(OC)c(OC)c1)c1ccccn1	-2.4%	0.7%
Cc1cc(C(=O)CSc2nnc(-c3ccco3)o2)c(C)n1CC1COc2ccccc2O1 (stereo not drawn)	0.6%	?
CCOC(=O)c1ccccc1NC(=O)CSc1nc2ncccc2o1	-2.3%	1.6%
O=C(O)CNC(=O)/C(=C/c1ccco1)NC(=O)/C=C/c1ccccc1	-6.3%	2.2%
CCOC(=O)c1ccc(NC(=O)Cn2cnc3sc(C(=O)OCC)c(C)c3c2=O)cc1	0.6%	-6.3%
COc1ccccc1CCNC(=O)c1cc2c(=O)n3cccc(C)c3nc2n1C	-25.6%	?
CCCCCNC(=O)C(C#N)c1nc2ccccc2nc1N1CCCC1 (stereo not drawn)	-2.4%	12.6µM*
O=C(Cn1cnc2c(cnn2-c2ccc(Cl)cc2)c1=O)NC1CCCCC1	1.7%	10µM*
COc1cccc(CCc2ccccc2OCC[C@@H]2C[C@@H](O)CN2C)c1	-3.3%	-0.8%
Cc1ccc(Cl)cc1NC(=O)Nc1nnc(N2CCCC(C)C2)s1 (stereo not drawn)	-7.2%	-12.9%
O=C(Nc1ccccc1)Nc1nc(-c2ccc(Cl)cc2)cs1	1.7%	15.8µM*
NC(=O)CSc1nnc(-c2cc3ccccc3o2)n1Cc1ccccc1	-2.4%	?
CCOc1ccccc1N=C1SC(CC(=O)Nc2ccc(OC)cc2OC)C(=O)N1CCC1=CCCCC1 (stereo not drawn)	-4.1%	?
O=C(/C=C/c1cccs1)c1ccc(NC(=O)c2cccc(Br)c2)cc1	0.9%	15.8µM*
CCOC(=O)CC(=O)CSc1nc(N)c(C#N)c(-c2ccc(Cl)cc2)c1C#N	-1.9%	31.6µM*
CCn1c(-c2ccc(-c3ccccc3)cc2)c[nH]c1=S	4.6%	10µM*
CCOC(=O)C1CCN(c2ncnc3c2oc2ccccc23)CC1	-20.6%	0.0%
COc1ccc(C(=O)Oc2cccc(/C=N/NC(N)=S)c2)cc1	?	15.8µM*
COc1ccc(/C=N/N=C2/NC(=O)C(c3ccccc3)(c3ccccc3)S2)cc1	-2.1%	3.16µM*
CC(=O)N1CCCc2cc(S(=O)(=O)NCc3ccccc3Cl)ccc21	-3.0%	-10.4%
CCOC(=O)N1CCc2c(sc(NCc3cc(OC)c(OC)cc3OC)c2C(=O)Nc2ccc(OCC)cc2)C1	-13.9%	24.9%
COc1ccc2nc(SCC(=O)Nc3ccc(S(=O)(=O)N4CCCC4)cc3)c(C#N)cc2c1	-1.9%	12.6µM*
SMILES	Cruzain inh Det	Cruzain inh noDet
COC(=O)c1c(-c2ccccc2)csc1NC(=O)c1c(-c2ccccc2)noc1C	-2.8%	20µM*
COc1cccc(/C=N/NC(=O)c2ccc(CN3c4cccc5cccc(c45)S3(=O)=O)cc2)c1	-5.9%	20µM*
O=C(CSc1oc(-c2ccccc2)nc1S(=O)(=O)c1ccc(Cl)cc1)Nc1ccc(F)cc1	-4.6%	5.8%
C(=N\Nc1nc2ccccc2s1)/c1cccs1	-5.3%	-1.6%
Cc1ccc2c(=O)cc(C(=O)Nc3c(C)cccc3C)oc2c1	-4.7%	-17.5%
O=C1NCCN1Cc1cccc(Cl)c1	-0.1%	12.6µM*
COc1ccc(N2CCN(C(=O)C3CCN(S(=O)(=O)Cc4ccccc4)CC3)CC2)cc1	-1.9%	0.9%
CCOc1ccc(C2NC(=O)c3sc(=S)n(-c4ccccc4)c3N2)cc1 (stereo not drawn)	-12.2%	-18.4%
COc1ccc(-c2nnc(SCC(=O)N(C)C3CCCCC3)o2)cc1OC	-12.8%	11.2%
CN(C)c1ccc(NC(=O)CSc2nc3ccccc3c(=O)n2C2CCCCC2)cc1	-0.6%	12.6µM*
COc1ccc2c(c1)C(c1cc(OC)c(OC)c(OC)c1)CC(=O)O2 (stereo not drawn)	0.5%	3.7%
CCOc1ccc(NC(=O)c2ccc3c(=O)n4nc(Nc5ccccc5C)sc4nc3c2)cc1	1.3%	6.3%
Cn1c(=O)n(CCCc2ccccc2)c(=O)c2c1nc1n2CCN1c1ccccc1	-4.4%	0.6%
Cc1nn(-c2ccccc2)c(N2CCCC2)c1/C=N/n1cnc2scc(-c3ccccc3)c2c1=O	-0.8%	-2.9%
CCCC(=O)Nc1nc(C)c(-c2csc(Nc3ccccc3C)n2)s1	1.6%	-27.2%
CCc1ccccc1NC(=O)C1=CC(c2ccc3c(c2)OCO3)=NS(=O)(=O)N1C	-2.8%	3.2%
COC(=O)c1ccc(CSc2nnc(C)s2)cc1	7.1%	-12.8%
COc1ccc(/C=C2/N=C(SCC(=O)Nc3cc(C)on3)N(c3ccccc3)C2=O)cc1	3.2%	22.5%
COC(=O)c1ccccc1NC(=O)c1ncoc1-c1ccco1	1.5%	-2.6%
CCc1nnc(NC(=O)CCc2ccc(C)o2)s1	0.7%	-2.8%
CCc1ccc(S(=O)(=O)N(C(=O)Oc2ccccc2)c2ccc3oc(C)c(C(=O)OC)c3c2)cc1	-2.4%	?
COc1cc(/C=N/NC(N)=S)ccc1OCc1ccc(C)cc1	2.24µM*	1µM*
COc1ccc(-c2noc(CSc3nnc(-c4ccc(Cl)cc4)n3C)n2)cc1OC	-7.2%	-2.4%
O=C(NCCCN1CCN(c2cccc(Cl)c2)CC1)c1cnn(-c2ccc(F)cc2)c1-n1cccc1	-2.7%	2.1%
COc1ccc(Oc2ncc3nc(-c4ccccc4)c(=O)n(CCC#N)c3n2)cc1	-2.3%	-19.2%
SMILES	Cruzain inh Det	Cruzain inh noDet
CCOc1ccc(NC(=O)Cn2c(=O)oc3cc(S(=O)(=O)N4CCC(C)CC4)ccc32)cc1	-4.0%	10.7%
COc1ccc(/C=C\c2onc(C)c2S(=O)(=O)N2CCC(C(=O)Nc3cccc(Cl)c3)CC2)cc1	-3.3%	7.94µM*
Cc1coc2c(C)c3oc(=O)c(CC(=O)NCc4ccccc4)c(C)c3cc12	0.0%	-8.5%
Cc1ccc(C)c(NC(=O)Cn2c(=O)nc(-c3ccccc3)c3ccccc32)c1	-1.4%	?
O=C1OC2(c3cc(Br)c(O)c(Br)c3Oc3c2cc(Br)c(O)c3Br)c2c(Cl)c(Cl)c(Cl)c(Cl)c21	15.8µM*	?
COc1cc2c(cc1NC(=O)C(C)Oc1ccccc1)oc1ccccc12 (stereo not drawn)	-8.8%	-13.6%
CCCSc1nnc2n(-c3ccc(OC)cc3)c(=O)c3c4c(sc3n12)COC(C(C)C)C4 (stereo not drawn)	0.1%	-4.6%
CCCCS(=N)(=O)CC[C@H](N)C(=O)O (stereo partly drawn)	-3.2%	8.2%
Cc1ccc(C2c3cccn3CCN2S(=O)(=O)c2ccc([N+](=O)[O-])cc2)cc1 (stereo not drawn)	-6.0%	31.6µM*
O=S(=O)(Nc1ccc2c(c1)nc1n2CCN(Cc2ccccc2)C1)c1ccc(Cl)cc1	-3.4%	25.1µM*
CCOc1ccccc1NC(=O)CSC1=C(C#N)C(c2ccco2)C(C(=O)Nc2nc3ccccc3s2)=C(C)N1 (stereo not drawn)	-8.6%	7.94µM*
Cc1ccc(NC(=O)CCS(=O)(=O)c2cccc3nsnc23)c(C)c1	-0.4%	-11.0%
COc1ccc(-c2cc(C(=O)OCC(=O)c3cccc([N+](=O)[O-])c3)c3cc(C)ccc3n2)cc1	1.2%	10µM*
CCn1c(=O)c(C(=O)NNS(=O)(=O)c2ccc(Cl)cc2)c(O)c2ccccc21	-9.1%	25.1µM*
Cc1cc(C)c2nc(N(Cc3cccnc3)C(=O)c3cccs3)sc2c1	-7.2%	-0.2%
